Growth yield data for 25 compounds are collected here from the supplement of paper PMC8007513.

The structures appear in SMILES notation. Counter-ions that a name gives are not always drawn. ± gives the standard error. Hit rate of the full screen: of about 1,300 compounds, about 130 (10%) showed an effect of 50% or more. The entries come from a sample that favours strong results as a whole.

The test system of the test is Trichoderma virens ATCC 9645. The test is described as follows: growth yield (OD600) with compound + IPBC relative to untreated control; higher = less growth inhibition. As to conditions: compound concentration: 100 uM, IPBC concentration: 200 ng/ml. A digest of the protocol: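 A biocide at 200 ng ml^−1 was co-applied to some wells, and library compounds were present in all test wells at 100 μM final. The wells held 100 μl of Trichoderma virens ATCC 9645 spores at 15,000 spores ml^−1 in potato dextrose broth, grown at 30 °C in 96-well plates, with OD600 read at 40 h and 72 h. Results are relative growth against the control without either agent, averaged across duplicate screens.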

For `CO[C@@H]1[C@@H](O[C@@H]2O[C@H](C)[C@@H](O[C@H]3C[C@@](C)(O)[C@@H](OC(=O)CC(C)C)[C@H](C)O3)[C@H](N(C)C)[C@H]2O)[C@@H](CC=O)C[C@@H](C)[C@@H](O)/C=C/C=C/C[C@@H](C)OC(=O)C[C@H]1OC(C)=O` [Josamycin] + CCCCNC(=O)OCC#CI [3-iodo-2-propynyl butylcarbamate (IPBC)], the growth yield is, setting by setting: (40 h) 100 ± 4.5%; (72 h) 103 ± 3.5%.
Regarding `Nc1cc(C(Cl)=C(Cl)Cl)c(S(N)(=O)=O)cc1S(N)(=O)=O` [Clorsulon] + CCCCNC(=O)OCC#CI [3-iodo-2-propynyl butylcarbamate (IPBC)], the growth yield by setting is: (40 h) 86.4 ± 2.2%; (72 h) 90.8 ± 3.1%.
In the case of `C[C@H](O)C(=O)Nc1c(I)c(C(=O)NC(CO)CO)c(I)c(C(=O)NC(CO)CO)c1I` [Iopamidol] + CCCCNC(=O)OCC#CI [3-iodo-2-propynyl butylcarbamate (IPBC)], the growth yield by setting is: (40 h) 101 ± 5.7%; (72 h) 101 ± 3.8%.
The matching figures for `CN(C)C(=N)NC(=N)N` [Metformin hydrochloride] + CCCCNC(=O)OCC#CI [3-iodo-2-propynyl butylcarbamate (IPBC)]: 85.9 ± 4.9% and 88 ± 2.2%.
`O=C1OCCN1/N=C/c1ccc([N+](=O)[O-])o1` [Furazolidone] + CCCCNC(=O)OCC#CI [3-iodo-2-propynyl butylcarbamate (IPBC)]: the growth yield by setting is: (40 h) 76.2 ± 8.6%; (72 h) 88.9 ± 5.2%.
For the compound `N=C(N)NCCN1CCCCCCC1` [Guanethidine sulfate] + CCCCNC(=O)OCC#CI [3-iodo-2-propynyl butylcarbamate (IPBC)], the growth yield runs as follows: (40 h) 81.3 ± 4.1%; (72 h) 90.2 ± 4.4%.
The like results for `COC[C@@H](NC(C)=O)C(=O)NCc1ccccc1` [Lacosamide] + CCCCNC(=O)OCC#CI [3-iodo-2-propynyl butylcarbamate (IPBC)] were, in that order, 85.6 ± 1.4% and 93.66 ± 0.73%.
In the case of `CN(C)CCCN1c2ccccc2CCc2ccccc21` [Imipramine hydrochloride] + CCCCNC(=O)OCC#CI [3-iodo-2-propynyl butylcarbamate (IPBC)], the growth yield is 81 ± 1.9% (40 h) and 96.28 ± 0.21% (72 h).
The matching figures for `OCCN1CCN(CCCN2c3ccccc3Sc3ccc(C(F)(F)F)cc32)CC1` [Fluphenazine dihydrochloride] + CCCCNC(=O)OCC#CI [3-iodo-2-propynyl butylcarbamate (IPBC)]: 2.86% and 2.31 ± 0.21%.
As for `CN(C)CCCN1c2ccccc2Sc2ccccc21` [Promazine hydrochloride] + CCCCNC(=O)OCC#CI [3-iodo-2-propynyl butylcarbamate (IPBC)], the growth yield was determined as 71.95 ± 0.16% (40 h) and 90.8 ± 3.8% (72 h).
Consider `CC(=O)c1ccc2c(c1)N(CCCN1CCC(CCO)CC1)c1ccccc1S2` [Piperacetazine] + CCCCNC(=O)OCC#CI [3-iodo-2-propynyl butylcarbamate (IPBC)], for which the growth yield is, setting by setting: (40 h) 55%; (72 h) 94.8%.
Take `CN(C)CCCN1c2ccccc2Sc2ccc(C(F)(F)F)cc21` [Triflupromazine hydrochloride] + CCCCNC(=O)OCC#CI [3-iodo-2-propynyl butylcarbamate (IPBC)]: the growth yield was 46.4 ± 2.9% (40 h) and 81.3 ± 4.3% (72 h).
The like results for `CNCCCN1c2ccccc2CCc2ccccc21` [Desipramine hydrochloride] + CCCCNC(=O)OCC#CI [3-iodo-2-propynyl butylcarbamate (IPBC)] were, in that order, 70.4 ± 1.4% and 93.5 ± 3.4%.
Consider `CC(=O)c1ccc2c(c1)N(CCCN(C)C)c1ccccc1S2` [Acetopromazine maleate salt] + CCCCNC(=O)OCC#CI [3-iodo-2-propynyl butylcarbamate (IPBC)], for which the growth yield is, setting by setting: (40 h) 70.84 ± 0.32%; (72 h) 91.6 ± 0.94%.
For the compound `CN1CCN(CCCN2c3ccccc3Sc3ccc(C(F)(F)F)cc32)CC1` [Trifluoperazine dihydrochloride] + CCCCNC(=O)OCC#CI [3-iodo-2-propynyl butylcarbamate (IPBC)], the growth yield by setting is: (40 h) 4.45 ± 0.95%; (72 h) 3.46 ± 0.1%.
`OC(CCCN1CCCCC1)(c1ccccc1)c1ccccc1` [Diphenidol hydrochloride] + CCCCNC(=O)OCC#CI [3-iodo-2-propynyl butylcarbamate (IPBC)]: the growth yield (40 h) was found to be 89.4 ± 2.4% and the growth yield (72 h) was found to be 96.7 ± 3.4%.
Turning to `CC(=O)N[C@@H](CC(=O)N[C@@H](CCC(=O)O)C(=O)O)C(=O)O` [Spaglumic acid] + CCCCNC(=O)OCC#CI [3-iodo-2-propynyl butylcarbamate (IPBC)], the growth yield is, setting by setting: (40 h) 95.6 ± 7.3%; (72 h) 95.1 ± 7%.
For the compound `COc1ccc(C(=O)NCc2cccnc2)cc1C(=O)NCc1cccnc1` [Picotamide monohydrate] + CCCCNC(=O)OCC#CI [3-iodo-2-propynyl butylcarbamate (IPBC)], the growth yield reads like this: (40 h) 91.2 ± 5.1%; (72 h) 97 ± 3.9%.
Turning to `CC(CN(C)C)CN1c2ccccc2CCc2ccccc21` (stereo not given) [Trimipramine maleate salt] + CCCCNC(=O)OCC#CI [3-iodo-2-propynyl butylcarbamate (IPBC)], the growth yield (40 h) was 75.1 ± 0.79% and the growth yield (72 h) worked out at 93.97 ± 0.84%.
Take `CN1CCOC(c2ccccc2)c2ccccc2C1` (stereo not given) [Nefopam hydrochloride] + CCCCNC(=O)OCC#CI [3-iodo-2-propynyl butylcarbamate (IPBC)]: the growth yield is 83.4 ± 1.1% (40 h) and 93.1 ± 1.1% (72 h).
As for `CC(=O)OCC1=C(C(=O)O)N2C(=O)[C@@H](N)[C@H]2SC1` [Cephalosporanic acid, 7-amino] + CCCCNC(=O)OCC#CI [3-iodo-2-propynyl butylcarbamate (IPBC)], the growth yield is, setting by setting: (40 h) 85.1 ± 3.8%; (72 h) 94.6 ± 3.1%.
In the case of `NS(=O)(=O)c1cc2c(cc1Cl)N=CNS2(=O)=O` [Chlorothiazide] + CCCCNC(=O)OCC#CI [3-iodo-2-propynyl butylcarbamate (IPBC)], the growth yield (40 h) is 102.6 ± 0.32% and the growth yield (72 h) was 106 ± 2.8%.
The like results for `CCOc1ccc(Cc2nccc3cc(OCC)c(OCC)cc23)cc1OCC` [Ethaverine hydrochloride] + CCCCNC(=O)OCC#CI [3-iodo-2-propynyl butylcarbamate (IPBC)] were, in that order, 55 ± 2.2% and 82.3 ± 2.2%.
Turning to `CC[C@H]1OC(=O)C[C@@H](O)[C@H](C)[C@@H](O[C@@H]2O[C@H](C)[C@@H](O[C@H]3C[C@@](C)(O)[C@@H](O)[C@H](C)O3)[C@H](N(C)C)[C@H]2O)[C@@H](CC=O)C[C@@H](C)C(=O)/C=C/C(C)=C/[C@@H]1CO[C@@H]1O[C@H](C)[C@@H](O)[C@@H](OC)[C@H]1OC` [Tylosin] + CCCCNC(=O)OCC#CI [3-iodo-2-propynyl butylcarbamate (IPBC)], the growth yield is 95.3 ± 7.9% (40 h) and 95.1 ± 3% (72 h).
In the case of `CC(C)NC[C@@H](O)COc1ccc(CC(N)=O)cc1` [(R)-(+)-Atenolol] + CCCCNC(=O)OCC#CI [3-iodo-2-propynyl butylcarbamate (IPBC)], the growth yield amounted to 101 ± 2.1% (40 h) and 98.48 ± 0.52% (72 h).
